Source: PubChem (National Center for Advancing Translational Sciences (NCATS))
In the library only some 11% were active in any assay of this set; here they are far more common.
HCV inhibitor: blocks hepatitis C virus; hit rate 3.4% among 340,000; Potency, µM (top dose mostly 41.8 µM), usual class: inhibitors; AID 651820; Huh7.5.1 HCVcc-Cre infection, luciferase reporter, 44 h
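HCVcc-Cre virus at an moi near 0.5 was added right after compound to cells cultured 4 h from seeding (1,000 cells/well). Luciferase activity was determined 44 h later, 15 min after substrate addition at RT.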
Vaccinia mCherry: inhibitors of vaccinia virus infection (mCherry reporter signal); Potency, µM (doses to about 36.5 µM), most hits filed as inhibitors; Vaccinia virus mCherry reporter infection, fluorescence; hit rate 0.63% among 310,000; calls by dose curve; tested in A549 cells; further: nearly all actives have a fitted effect of over 35% in size
Vaccinia Venus: inhibitors of vaccinia virus (Venus reporter); Vaccinia virus Venus reporter expression, fluorescence; Potency, µM (doses to about 36.5 µM), actives largely listed as inhibitors; hit rate 0.46% among 330,000; AID 720580; calls by dose curve; tested in A549 cells; further: nearly all actives have a fitted effect of over 30% in size
Pf growth 96h: P. falciparum growth inhibition at 96 hour, primary screen for plastid delayed-death inhibitors | P. falciparum luciferase reporter growth, 96 h | Potency, µM (highest dose often 28.7 µM), hits mostly inhibitors | hit rate 6.9% among 320,000 | AID 504834
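Cell-based qHTS: luciferase-tagged P. falciparum in erythrocytes (2% hematocrit, 0.05% parasitemia final) incubated with compounds for 96 hours, 37 C, 5% CO2; luciferase detection reagent then added and luminescence measured.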
NS1 inh: blocks influenza NS1 protein function | Potency, µM (highest dose often 46.1 µM) | AID 2326 | hit rate 0.4% among 270,000; calls by dose curve; further: actives are rising curves; nearly all actives have a fitted effect of over 50% in size
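Growth recovery, yeast-based: influenza A NS1 expressed in S. cerevisiae causes slow growth, and suppressors are detected by OD600. The parent strain without NS1 is used as positive control.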
Pf growth 48h: inhibits P. falciparum growth in the first generation, 48 h; AID 504832; hit rate 5.9% among 310,000; Potency, µM (highest dose often 28.7 µM), actives largely listed as inhibitors; P. falciparum luciferase growth in erythrocytes, 48 h
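Firefly luciferase activity from engineered P. falciparum reports growth; inhibitors lower the luminescent signal. Cultures contained 2% hematocrit erythrocytes at 0.1% final parasitemia.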
Hits are given with their value; . = inactive; ? = inconclusive; / = no result given; ! = not confirmed by another sample; [ ] = another dose, or the depositor's remark. Unless noted, the call rests on the fitted dose curve; in most records, active means well fitted inhibition curve with a large enough effect; inconclusive means small, poorly fitted or top-dose-only effect, or another doubt; inactive means no such curve, though single readings can be large or run the other way.

SMILES | HCV inhibitor | Vaccinia mCherry | Vaccinia Venus | Pf growth 96h | NS1 inh | Pf growth 48h
COc1cccc(OCC(=O)N(C)Cc2nc(-c3ccccc3)no2)c1 | . | . | . | . | . | .
O=C(NCc1ccccc1)C(c1ccc(-c2ccccc2)cc1)N1CCN(c2ccccc2F)CC1 (stereo not drawn) | / | . | . | / | / | /
O=C(Nc1ccccc1-c1ccccc1)c1ccc(NC(=O)c2ccco2)cc1 | ? | . | . | / | . | 11.7µM
CC12CCC(=O)N1C(C(=O)Nc1cc(Cl)ccc1N1CCCC1)CS2 (stereo not drawn) | 8.91µM | . | . | ? | / | ?
CN1C(=O)C2(c3ccccc31)N(c1ccccc1)C(=O)CS2(=O)=O (stereo not drawn) | / | . | . | / | / | /
CN(C)c1ccc(N=Nc2ccccc2)cc1 | / | . | . | / | / | /
CCC(C)(C)NC(=O)c1cc([N+](=O)[O-])ccc1N1CCOCC1 | . | . | . | . | . | .
Cc1ccc2[nH]c3c(c2c1)CCCC3NC(=O)CCl (stereo not drawn) | ? | . | . | 13µM | . | 2.3µM
COCCCn1c(=N)c(C(=O)NC2CCCC2)cc2c(=O)n3cc(C)ccc3nc21 | / | . | . | / | / | /
COCc1cc(C)nc2c1C(=O)NC(c1ccc(C)cc1)N2Cc1ccccc1 (stereo not drawn) | / | . | . | / | / | /
C=CCSC1=NC(=O)/C(=C/c2cccs2)S1 | . | . | . | . | . | .
COc1ccc(CC(=O)Nc2nnc(C(C)(C)C)s2)cc1OC | ? | . | . | 4.7µM | . | .
COc1ccc(CCNC(=O)c2cnc3sc(N4CCCCC4)nn3c2=O)cc1OC | / | . | . | / | / | /
CC(C)CNC(=O)c1cc([N+](=O)[O-])ccc1N1CCOCC1 | . | . | . | . | . | .
CC(Sc1ncccn1)C(=O)Nc1ccc2c(c1)OCCO2 (stereo not drawn) | ? | . | . | . | / | .
COC(=O)c1sccc1NC(=O)c1ccccc1[N+](=O)[O-] | . | . | . | 1.9µM | . | .
Cc1ccc(-n2c(SCC(=O)NCCN3C(=O)CSC3=O)nnc2-c2ccccc2)cc1 | . | . | . | 15µM | . | .
CCCCOC(=O)Nc1nc(C)c(C(=O)OCC)s1 | . | . | . | 1.47µM | . | /
CN(C)Cc1c(O)ccc2oc(Cc3ccccc3)cc12 | ? | . | . | . | . | 0.415µM
CC[C@H](C)C1OC(=O)[C@@H](C)[C@@H](CC)NC(=O)[C@H](C)N(C)C(=O)C(C)(C)C(=O)C(C)NC(=O)[C@H](Cc2ccc(OC)cc2)N(C)C(=O)[C@H](C(C)C)N(C)C(=O)CNC(=O)[C@H](CC(C)C)N(C)C(=O)CNC1=O (stereo partly drawn) | / | 0.89µM | 1µM | / | / | /
CCOC(=O)c1cc2oc(C(c3nnnn3C3CCCCC3)N3CCOCC3)cc2[nH]1 (stereo not drawn) | . | ? | . | 9.3µM | . | 9.3µM
CCCC1=[N+](CC(=O)c2ccc(C)cc2)CCn2cccc21 | . | . | . | ? | . | 10µM
CN(C)Cc1ccccc1-c1ccc2ncnc(NCc3ccccc3)c2c1 | / | . | . | / | / | /
CN(C)CCNS(=O)(=O)c1ccc(N2CCN(c3ccc(F)cc3)CC2)c([N+](=O)[O-])c1 | 10µM | . | ? | ? | . | 12µM
COCCCn1c(C)nnc1-c1cnn(-c2ccccc2)c1N | . | . | . | . | . | ?
SMILES | HCV inhibitor | Vaccinia mCherry | Vaccinia Venus | Pf growth 96h | NS1 inh | Pf growth 48h
Cc1nc2sccn2c(=O)c1CCN1CCC(=C(c2ccc(F)cc2)c2ccc(F)cc2)CC1 | 3.55µM! | . | . | 10.4µM | . | 10.4µM
Cc1ccc(-c2nc(N)n(S(C)(=O)=O)n2)cc1 | . | / | . | . | . | .
Cc1cc(N)n(Cc2ccc(Cl)cc2)n1 | . | . | . | . | . | .
CCCOC(=O)C1=C(C)NC2=C(C(=O)CC(C)(C)C2)C1c1cccnc1 (stereo not drawn) | . | . | . | 10µM | . | ?
CCCCC(C(=O)NC(C)(C)C)N(Cc1ccco1)C(=O)c1snc(C(N)=O)c1N (stereo not drawn) | . | . | . | . | . | /
CCOC(=O)N1CCN(C(=O)C2CC(=O)N(c3ccccc3)C2)CC1 (stereo not drawn) | / | . | . | . | . | .
CCOC(=O)c1sc(=S)n(CC)c1NC(=O)c1ccccc1 | . | . | . | . | . | .
Cc1ccc(OCC(=O)N/N=C/c2ccccc2)c([N+](=O)[O-])c1 | . | . | . | . | / | .
CN(C)c1ccc(NC2=C(Cl)C(=O)c3ccccc3C2=O)cc1 | 10µM | ? | 11µM | . | . | .
CCOC(=O)c1c(C=O)c(C)n(Cc2ccc(Cl)cc2)c1C | 8.9µM | / | / | ? | . | 1.9µM
